Wnt act: Wnt/beta-catenin pathway activators, primary screen, cell-based, plate reader, single point. Wnt/beta-catenin reporter cell assay, activator. activation, % at 9.35 µM. 1.2% of 300,000 active. AID 743398, 2014; in the data active means activation above about 30%, passing the limit was not always enough; inconclusive means no clear call, values can overlap the other calls
esBAF inh: Bmi1 luciferase reporter increase in mESCs, primary screen, esBAF inhibitor project, mouse ES cells, Bmi1 luciferase knock-in, single point | 2% of 350,000 active | reporter increase, % at 12.5 µM | 24 h; 100% = twice the neutral-well signal | AID 602393, 2012; in the data active means activation above about 40%; inconclusive means no clear call, values can overlap the other calls;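 further: a rise in the Bmi1 reporter signal indicates esBAF inhibition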
MITF act: activators of MITF-driven TRPM1 promoter reporter, primary screen, cell-based, SK-MEL-5, luciferase, single point | activation, % at 12.5 µM | 0.75% of 300,000 active | AID 588334, 2011 | SK-MEL-5 TRPM1-promoter luciferase, 24 h; % of positive control, neutral wells = 0;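 active means mean activation of at least 80% with every replicate also reaching 80%; inconclusive means mean reaches 80% but some replicate falls short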
HSF1 inh: HSF1 inhibitors in luciferase reporter cells, primary screen, cell-based, NIH3T3, luminescence | NIH3T3-HGL HSE-luciferase, MG132-induced, luminescence 8 h; hits give low values | 0.77% of 300,000 active | activity change, negative = inhibition, % at 7.5 µM (by protocol);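 active means more than half of replicate wells show activity change below -50%, luminescence cut by over half; inconclusive means some wells, but at most half, below -50%; inactive means no replicate well below -50%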;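 further: luciferase reports HSF-1 transcriptional activity via heat shock element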
HSF1 activator: HSF-1 activators, primary screen, NIH3T3-HGL cells, MG132 stress, luminescence, single point; NIH3T3-HGL HSF-1 luciferase reporter, 8 h; 100% = twice DMSO control signal; activation, % at 9 µM; 1.7% of 300,000 active;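 active means mean replicate activation of at least 50% with a set share of replicates each reaching 50%; inconclusive means only one of those two conditions met; inactive means mean below 50% and too few replicates reaching it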
Hits are given with their value. Only some compounds are listed: those with a hit (about 3.8% of all), similar ones and a draw of the others.

Screening CCc1ccc(S(=O)(=O)Nc2ccc(O)c3ccccc23)cc1 returned Wnt act inactive, esBAF inh inactive, MITF act inactive, HSF1 inh inactive and HSF1 activator 78.
For COc1ccc(C(=O)Nc2cccc(-c3ccc(N4CCOCC4)nn3)c2)cc1 the results were Wnt act inactive, esBAF inh 45, MITF act 90, HSF1 inh inactive and HSF1 activator inactive.
CC(C)NC(=O)N(C)C[C@@H]1Oc2ccc(NC(=O)Nc3ccc(F)cc3)cc2CC(=O)N([C@@H](C)CO)C[C@H]1C was read as esBAF inh inactive.
Cn1cc(Br)c(C(=O)Nc2sc3c(c2C(N)=O)CCCC3)n1 was read as Wnt act inactive, esBAF inh 67.2, MITF act 85.1, HSF1 inh inactive and HSF1 activator inactive.
Screening CC(=O)N1N=C(c2ccc(C)cc2)CC1c1ccc2c(c1)OCO2 (stereo not given) returned Wnt act inconclusive, esBAF inh 100, HSF1 inh inactive and HSF1 activator inactive.
Screening CC(=O)OC[C@H]1O[C@@H](n2ncc(=O)[nH]c2=O)[C@H](OC(C)=O)[C@@H]1OC(C)=O returned esBAF inh 48, HSF1 inh inactive and HSF1 activator inactive.
`COc1ccc(CN(C)C[C@H]2Oc3c(NS(=O)(=O)c4ccc(OC)cc4)cccc3C(=O)N([C@@H](C)CO)C[C@H]2C)cc1` gave esBAF inh inactive.
CC(C)NC(=O)N(C)C[C@H]1Oc2ccc(N(C)C)cc2C(=O)N([C@H](C)CO)C[C@@H]1C was read as esBAF inh inactive.
`Cc1cccc(NC(=O)CSc2nc(N)cc(N)n2)c1` gave Wnt act inactive, esBAF inh inactive, HSF1 inh inactive and HSF1 activator inactive.
Screening CCc1cccc(NC(=O)c2cnn(-c3ccccc3)c2C)c1 returned Wnt act inactive, esBAF inh inactive, HSF1 inh inactive and HSF1 activator inactive.
Screening COc1ccccc1Nc1nc(N)nc(-c2oc3ccccc3c2C)n1 returned esBAF inh inactive, HSF1 inh inactive and HSF1 activator inactive.
For Cc1ccc(Nc2cc(C)c3c(O)cccc3n2)cc1C the results were Wnt act inactive, esBAF inh inactive, MITF act 111, HSF1 inh -56 and HSF1 activator inactive.
For O=C(/C=C/c1ccccc1)Nc1cccc(C(=O)NCCCc2ccccc2)c1 the results were Wnt act inactive, esBAF inh 43 and MITF act inactive.
`Cc1ccc(S(=O)(=O)Nc2cccc3c2O[C@@H](CN(C)S(=O)(=O)c2cn(C)cn2)[C@@H](C)CN([C@@H](C)CO)C3=O)cc1` gave esBAF inh inactive.
For COCC#Cc1ccc2c(c1)O[C@@H](CN(C)C)[C@@H](C)CN([C@H](C)CO)S2(=O)=O the results were esBAF inh inactive.
O=C(N[C@H]1CC1c1ccccc1)c1ccc([N+](=O)[O-])cc1 (stereo not given in full) was read as Wnt act 35, MITF act inactive, HSF1 inh inactive and HSF1 activator inactive.
Screening O=C(Nc1ccc2nc3ccccc3nc2c1)c1ccccc1 returned MITF act inactive, HSF1 inh inactive and HSF1 activator 81.
`C[C@@H]1CCCCO[C@H](CN(C)Cc2ccncc2)[C@@H](C)CN([C@H](C)CO)C(=O)c2cc(NC(=O)CCC(F)(F)F)ccc2O1` gave esBAF inh inactive.
For Cc1ccc(CNC(=O)c2cc3c(C)nc4ccccc4c3o2)cc1 the results were Wnt act inactive, esBAF inh inactive, MITF act inactive, HSF1 inh inactive and HSF1 activator inactive.
For CC(C)CCNC(=O)C1CCC(CNS(=O)(=O)c2ccc(Cl)cc2)CC1 (stereo not given) the results were Wnt act inactive, esBAF inh inactive, MITF act inactive, HSF1 inh inactive and HSF1 activator inactive.
`CC(C)NC(=O)N(C)C[C@H]1OCCCC[C@H](C)Oc2ccc(NC(=O)Nc3ccc(C(F)(F)F)cc3)cc2C(=O)N([C@H](C)CO)C[C@H]1C` gave esBAF inh inactive.
For Cc1noc(C)c1NC(=O)N(C)C[C@@H]1Oc2ccc(NS(=O)(=O)c3ccc(Cl)cc3)cc2CC(=O)N([C@@H](C)CO)C[C@H]1C the results were esBAF inh inactive.
Screening C[C@H](CO)N1C[C@H](C)[C@H](CN(C)C(=O)Nc2cccc3ccccc23)Oc2c(NS(=O)(=O)c3ccccc3)cccc2C1=O returned esBAF inh inactive.
Screening CCC(C)(C)NC(=S)Nc1ccc(-c2nc3ccc(C)cc3s2)cc1 returned Wnt act inactive, MITF act inactive, HSF1 inh inactive and HSF1 activator inactive.
`N/C(=N\OC(=O)CSc1ccccc1)c1ccc([N+](=O)[O-])cc1` gave Wnt act 39 and MITF act inactive.
Screening C[C@H]1CN([C@@H](C)CO)C(=O)Cc2cc(NC(=O)Nc3ccc(F)cc3)ccc2O[C@H]1CN(C)CC1CC1 returned esBAF inh inactive.
Screening O=C(Nc1ccc(Br)cc1F)c1ccc2nsnc2c1 returned Wnt act inactive, esBAF inh inconclusive, MITF act 128.5, HSF1 inh inactive and HSF1 activator inactive.
Screening COc1ccc(-n2ncc3c(Nc4cccc(C)c4)ncnc32)cc1 returned Wnt act inactive, esBAF inh inactive, MITF act 120, HSF1 inh inactive and HSF1 activator inactive.
Screening COc1ccc(S(=O)(=O)N(C)C[C@H]2Oc3ccc(NC(=O)CCCN(C)C)cc3CC(=O)N([C@H](C)CO)C[C@@H]2C)cc1 returned esBAF inh inactive.
For O=C(Nc1ccc(Br)cc1)c1ccc2c(c1)OCO2 the results were Wnt act inactive, esBAF inh inactive, HSF1 inh inactive and HSF1 activator inactive.
CCCN(CCC)c1ncnc2c1cnn2-c1ccc(OC)cc1 was read as esBAF inh inactive, MITF act 128, HSF1 inh inactive and HSF1 activator inactive.
Screening COC(=O)C(=CC(=CN(C)C)C=C(C(=O)OC)C(=O)OC)C(=O)OC returned Wnt act 38, esBAF inh inactive, MITF act inactive, HSF1 inh inactive and HSF1 activator inactive.
`COc1ccccc1C(=O)Nc1cc2cc(Br)ccc2oc1=O` gave Wnt act inactive, esBAF inh 27, MITF act inactive, HSF1 inh inactive and HSF1 activator inactive.
`C[C@@H]1CN([C@@H](C)CO)C(=O)CCCn2nncc2CO[C@@H]1CN(C)Cc1ccc(O)cc1` gave esBAF inh inactive.
`Cc1ccc(-c2nc3ccccc3[nH]2)cc1NC(=S)NC(=O)c1ccccc1Br` gave Wnt act inactive, esBAF inh 58, MITF act inactive, HSF1 inh inactive and HSF1 activator inactive.
Screening CCC(=O)N1C[C@H](C)[C@H](OC)CN(C)C(=O)c2cc(NC(=O)c3ccc(F)cc3)ccc2OC[C@@H]1C returned esBAF inh inactive.
`COc1cccc(NC(=O)NC2(C(F)(F)F)Oc3ccccc3O2)c1` gave Wnt act inactive, MITF act inactive, HSF1 inh inactive and HSF1 activator 67.3.
For O=C(Nc1ccccc1)N1C[C@@H]2[C@H](c3ccccc31)[C@H](CO)N2C(=O)c1ccccc1F the results were esBAF inh inactive.

Screens (PubChem)
